# Unmarked numbers belong to inactive results.
# How the values were obtained:
# Experiment in all cases: log2 ratio of Biotin-Ahx-Ub-VS probe labelling (fragment/DMSO); higher = less target engagement (more negative = stronger competition), active = hit call of the paper (q ≤ 0.05, log2 ratio ≤ -1)
# Conditions in all cases: compound concentration: 200 uM; treatment time: 3 h
# USP19 = target: T1, USP19 (UniProt O94966)
# T1 sequence (whole entry): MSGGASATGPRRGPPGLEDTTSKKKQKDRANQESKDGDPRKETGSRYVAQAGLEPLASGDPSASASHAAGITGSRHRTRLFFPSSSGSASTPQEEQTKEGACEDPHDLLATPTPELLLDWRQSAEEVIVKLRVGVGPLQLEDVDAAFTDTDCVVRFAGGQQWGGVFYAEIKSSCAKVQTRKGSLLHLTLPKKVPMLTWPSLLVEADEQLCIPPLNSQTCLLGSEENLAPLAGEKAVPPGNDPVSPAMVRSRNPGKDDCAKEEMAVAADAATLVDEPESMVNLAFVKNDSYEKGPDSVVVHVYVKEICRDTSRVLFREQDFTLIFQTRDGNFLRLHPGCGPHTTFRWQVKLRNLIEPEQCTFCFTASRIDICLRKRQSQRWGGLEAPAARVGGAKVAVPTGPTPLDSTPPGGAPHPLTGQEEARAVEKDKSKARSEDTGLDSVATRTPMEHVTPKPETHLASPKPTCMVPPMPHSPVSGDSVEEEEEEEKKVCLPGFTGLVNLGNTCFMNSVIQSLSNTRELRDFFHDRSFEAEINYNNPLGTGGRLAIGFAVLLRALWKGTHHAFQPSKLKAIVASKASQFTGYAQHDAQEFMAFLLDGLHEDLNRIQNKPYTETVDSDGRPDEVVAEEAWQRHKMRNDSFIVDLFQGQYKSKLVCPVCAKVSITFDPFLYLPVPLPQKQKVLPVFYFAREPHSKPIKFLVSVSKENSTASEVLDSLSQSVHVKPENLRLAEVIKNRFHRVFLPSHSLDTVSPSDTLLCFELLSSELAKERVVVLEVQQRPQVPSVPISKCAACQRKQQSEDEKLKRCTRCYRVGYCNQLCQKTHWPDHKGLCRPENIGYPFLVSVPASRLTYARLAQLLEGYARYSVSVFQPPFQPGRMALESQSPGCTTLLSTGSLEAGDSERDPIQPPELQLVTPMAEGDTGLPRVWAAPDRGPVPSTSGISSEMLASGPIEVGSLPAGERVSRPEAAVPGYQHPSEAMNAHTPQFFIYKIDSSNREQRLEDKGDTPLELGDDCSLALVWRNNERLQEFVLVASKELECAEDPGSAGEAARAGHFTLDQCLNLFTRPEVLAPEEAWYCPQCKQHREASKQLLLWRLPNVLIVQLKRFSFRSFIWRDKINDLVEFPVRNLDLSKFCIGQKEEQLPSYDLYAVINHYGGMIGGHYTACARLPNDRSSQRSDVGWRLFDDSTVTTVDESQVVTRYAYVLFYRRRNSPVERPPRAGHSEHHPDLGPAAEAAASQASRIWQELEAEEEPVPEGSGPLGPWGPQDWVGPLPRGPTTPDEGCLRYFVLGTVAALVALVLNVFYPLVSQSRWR
# Procedure, shortened: (§1)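 The table lists average log2 ratios of fragment over vehicle, from an unpaired t-test on global-median-normalised Spectronaut label-free quantities. Proteins with ≥2 unique peptides were used. Samples were HEK293T lysate (495 µg) treated in triplicate with fragment at 200 µM or vehicle for 3 h, then with Biotin-Ahx-Ub-VS (0.5 µM final) for 1 h, with labelled DUBs NeutrAvidin-enriched and run by diaPASEF LC-MS/MS.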
# USP24 = USP24 (UniProt Q9UPU5)
# USP24, sequence (Q9UPU5 whole entry): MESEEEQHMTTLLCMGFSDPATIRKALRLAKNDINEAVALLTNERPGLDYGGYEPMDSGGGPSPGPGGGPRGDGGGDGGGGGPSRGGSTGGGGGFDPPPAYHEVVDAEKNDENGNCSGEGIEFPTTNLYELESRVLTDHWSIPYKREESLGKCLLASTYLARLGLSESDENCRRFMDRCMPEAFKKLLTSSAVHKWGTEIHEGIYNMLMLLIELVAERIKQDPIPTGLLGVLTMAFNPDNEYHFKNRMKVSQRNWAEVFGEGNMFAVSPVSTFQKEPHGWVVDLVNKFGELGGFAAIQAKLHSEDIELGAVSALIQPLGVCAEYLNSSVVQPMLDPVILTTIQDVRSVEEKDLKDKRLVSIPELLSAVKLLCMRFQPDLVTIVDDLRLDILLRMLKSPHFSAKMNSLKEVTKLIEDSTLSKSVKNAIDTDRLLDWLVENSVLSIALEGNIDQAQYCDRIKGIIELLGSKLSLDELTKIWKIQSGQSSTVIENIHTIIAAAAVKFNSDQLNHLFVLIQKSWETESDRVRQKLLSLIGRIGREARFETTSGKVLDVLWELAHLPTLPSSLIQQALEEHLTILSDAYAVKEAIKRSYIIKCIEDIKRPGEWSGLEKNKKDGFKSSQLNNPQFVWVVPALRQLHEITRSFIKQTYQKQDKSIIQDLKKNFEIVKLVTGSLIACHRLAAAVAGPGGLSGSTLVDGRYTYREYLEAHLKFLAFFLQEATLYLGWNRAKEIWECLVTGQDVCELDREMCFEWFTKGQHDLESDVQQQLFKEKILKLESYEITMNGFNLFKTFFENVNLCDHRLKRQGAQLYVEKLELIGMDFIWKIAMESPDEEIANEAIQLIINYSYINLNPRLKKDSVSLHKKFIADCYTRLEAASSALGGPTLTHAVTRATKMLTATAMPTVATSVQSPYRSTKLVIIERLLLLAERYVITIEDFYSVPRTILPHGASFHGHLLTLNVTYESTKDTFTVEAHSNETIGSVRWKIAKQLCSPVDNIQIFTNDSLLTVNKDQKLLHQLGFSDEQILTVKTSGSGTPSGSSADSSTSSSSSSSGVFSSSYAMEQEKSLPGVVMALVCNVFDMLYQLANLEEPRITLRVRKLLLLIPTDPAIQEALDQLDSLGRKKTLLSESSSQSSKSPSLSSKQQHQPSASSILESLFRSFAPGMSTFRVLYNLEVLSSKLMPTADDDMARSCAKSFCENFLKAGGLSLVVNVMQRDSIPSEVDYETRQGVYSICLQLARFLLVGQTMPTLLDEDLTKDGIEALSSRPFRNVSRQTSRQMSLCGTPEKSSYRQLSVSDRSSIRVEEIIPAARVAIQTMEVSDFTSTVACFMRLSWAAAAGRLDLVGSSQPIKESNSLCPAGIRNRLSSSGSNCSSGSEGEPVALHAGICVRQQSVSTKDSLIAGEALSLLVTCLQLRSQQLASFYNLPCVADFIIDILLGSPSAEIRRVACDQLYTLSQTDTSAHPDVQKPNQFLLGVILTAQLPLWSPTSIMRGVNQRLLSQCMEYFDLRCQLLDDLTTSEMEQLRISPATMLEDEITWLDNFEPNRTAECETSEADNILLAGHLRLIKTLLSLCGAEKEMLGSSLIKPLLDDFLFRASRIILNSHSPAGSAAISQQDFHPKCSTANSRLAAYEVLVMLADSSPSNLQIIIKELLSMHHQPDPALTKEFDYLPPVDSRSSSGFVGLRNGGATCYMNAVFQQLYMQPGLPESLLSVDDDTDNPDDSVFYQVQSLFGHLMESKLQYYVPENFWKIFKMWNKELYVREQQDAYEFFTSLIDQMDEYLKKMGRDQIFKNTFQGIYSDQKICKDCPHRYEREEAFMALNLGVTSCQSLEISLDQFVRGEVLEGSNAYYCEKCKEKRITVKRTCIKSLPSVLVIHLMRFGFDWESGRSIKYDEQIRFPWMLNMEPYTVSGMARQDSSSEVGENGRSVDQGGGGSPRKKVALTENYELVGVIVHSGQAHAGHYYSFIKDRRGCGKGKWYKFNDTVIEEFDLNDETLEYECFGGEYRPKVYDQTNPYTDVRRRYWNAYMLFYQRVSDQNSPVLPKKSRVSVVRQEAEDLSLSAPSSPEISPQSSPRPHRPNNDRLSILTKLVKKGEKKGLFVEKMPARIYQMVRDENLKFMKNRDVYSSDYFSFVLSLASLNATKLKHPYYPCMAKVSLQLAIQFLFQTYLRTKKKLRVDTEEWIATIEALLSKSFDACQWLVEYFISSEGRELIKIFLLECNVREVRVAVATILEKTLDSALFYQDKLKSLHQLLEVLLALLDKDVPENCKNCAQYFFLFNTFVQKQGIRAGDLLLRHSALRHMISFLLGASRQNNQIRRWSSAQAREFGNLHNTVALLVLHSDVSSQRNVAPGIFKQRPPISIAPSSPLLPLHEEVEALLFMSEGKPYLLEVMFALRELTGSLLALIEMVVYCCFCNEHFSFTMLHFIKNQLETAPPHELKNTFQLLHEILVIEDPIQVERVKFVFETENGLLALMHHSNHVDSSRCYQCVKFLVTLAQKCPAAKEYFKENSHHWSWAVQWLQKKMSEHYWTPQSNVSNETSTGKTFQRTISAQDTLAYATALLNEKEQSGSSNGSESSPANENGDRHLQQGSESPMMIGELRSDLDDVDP
# Procedure, shortened: as §1
# USP25 = target: T2, USP25 (UniProt Q9UHP3)
# T2 sequence (whole entry): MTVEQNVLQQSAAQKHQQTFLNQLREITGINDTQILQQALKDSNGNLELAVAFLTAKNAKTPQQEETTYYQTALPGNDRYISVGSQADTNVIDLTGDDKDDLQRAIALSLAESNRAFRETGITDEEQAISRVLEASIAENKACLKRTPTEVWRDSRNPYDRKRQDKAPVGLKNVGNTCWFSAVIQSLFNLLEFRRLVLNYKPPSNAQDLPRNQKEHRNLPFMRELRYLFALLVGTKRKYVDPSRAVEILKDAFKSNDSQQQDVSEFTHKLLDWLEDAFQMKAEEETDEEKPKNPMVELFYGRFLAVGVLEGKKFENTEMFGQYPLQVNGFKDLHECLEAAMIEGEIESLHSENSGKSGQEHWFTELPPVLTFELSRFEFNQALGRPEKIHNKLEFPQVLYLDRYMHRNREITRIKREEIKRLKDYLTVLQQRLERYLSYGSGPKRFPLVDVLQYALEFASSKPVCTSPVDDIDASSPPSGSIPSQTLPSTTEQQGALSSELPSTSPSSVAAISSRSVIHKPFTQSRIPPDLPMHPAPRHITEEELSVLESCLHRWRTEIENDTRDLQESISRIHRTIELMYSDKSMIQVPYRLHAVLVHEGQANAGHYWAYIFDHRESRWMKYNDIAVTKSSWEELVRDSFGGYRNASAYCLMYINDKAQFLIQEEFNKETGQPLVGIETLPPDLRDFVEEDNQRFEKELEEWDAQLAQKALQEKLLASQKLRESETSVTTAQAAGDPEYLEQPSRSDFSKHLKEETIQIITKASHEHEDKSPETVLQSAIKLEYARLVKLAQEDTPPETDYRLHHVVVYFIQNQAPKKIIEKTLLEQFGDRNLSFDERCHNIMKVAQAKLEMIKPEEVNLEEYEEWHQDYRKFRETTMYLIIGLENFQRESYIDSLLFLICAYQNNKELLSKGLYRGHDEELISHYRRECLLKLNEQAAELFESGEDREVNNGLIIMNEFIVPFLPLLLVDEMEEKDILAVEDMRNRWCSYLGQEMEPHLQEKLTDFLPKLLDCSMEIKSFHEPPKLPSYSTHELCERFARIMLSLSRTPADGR
# Procedure, shortened: as §1
# USP28 = target: T3, USP28 (UniProt Q96RU2)
# T3 sequence (whole entry): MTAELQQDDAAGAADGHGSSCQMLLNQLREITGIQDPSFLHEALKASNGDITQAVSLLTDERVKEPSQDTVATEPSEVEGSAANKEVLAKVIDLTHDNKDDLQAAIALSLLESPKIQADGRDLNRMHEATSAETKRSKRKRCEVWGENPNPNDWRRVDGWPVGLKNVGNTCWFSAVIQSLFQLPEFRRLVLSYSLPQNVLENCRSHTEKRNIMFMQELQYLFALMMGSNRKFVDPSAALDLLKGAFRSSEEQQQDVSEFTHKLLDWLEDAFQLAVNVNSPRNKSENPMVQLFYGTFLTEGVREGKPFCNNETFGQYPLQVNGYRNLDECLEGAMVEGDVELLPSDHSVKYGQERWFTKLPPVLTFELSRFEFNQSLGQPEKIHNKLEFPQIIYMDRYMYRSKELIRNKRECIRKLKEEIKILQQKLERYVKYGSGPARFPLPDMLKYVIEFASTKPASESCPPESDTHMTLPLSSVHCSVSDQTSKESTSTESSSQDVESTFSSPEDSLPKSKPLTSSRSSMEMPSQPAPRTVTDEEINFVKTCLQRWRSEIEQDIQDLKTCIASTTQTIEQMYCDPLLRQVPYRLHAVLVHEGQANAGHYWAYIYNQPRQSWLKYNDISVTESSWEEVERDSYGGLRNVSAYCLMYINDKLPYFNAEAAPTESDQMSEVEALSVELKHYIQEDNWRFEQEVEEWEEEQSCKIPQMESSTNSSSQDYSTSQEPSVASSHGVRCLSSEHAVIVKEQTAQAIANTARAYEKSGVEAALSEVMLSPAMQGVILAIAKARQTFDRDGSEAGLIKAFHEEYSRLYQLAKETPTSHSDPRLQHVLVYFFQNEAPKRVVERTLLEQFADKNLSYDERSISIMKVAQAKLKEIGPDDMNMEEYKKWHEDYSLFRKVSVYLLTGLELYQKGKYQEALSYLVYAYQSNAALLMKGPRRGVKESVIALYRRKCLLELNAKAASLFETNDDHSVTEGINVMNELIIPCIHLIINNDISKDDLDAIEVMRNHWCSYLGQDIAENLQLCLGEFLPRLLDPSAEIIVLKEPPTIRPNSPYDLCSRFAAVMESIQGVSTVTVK
# Procedure, shortened: as §1
structure (smiles),measurement,setting,value
O=C(CCl)N1c2ccccc2NC(=O)C12CCCC2,log2 ratio of Biotin-Ahx-Ub-VS probe labelling,USP19,-0.0862
same,log2 ratio of Biotin-Ahx-Ub-VS probe labelling,USP24,-2.66 (active)
same,log2 ratio of Biotin-Ahx-Ub-VS probe labelling,USP25,-0.252
same,log2 ratio of Biotin-Ahx-Ub-VS probe labelling,USP28,-0.397
